# Laboratory results published in paper PMC5540273 (PLoS ONE, 2017).
# Like-named read-outs stand apart in the source and are kept apart here.
# Legend:
# FLT1 = conditions: concentration: 1 μM, replicates: in singlicate; n = 1
# FLT3-autoinhibited = conditions: concentration: 1 μM, replicates: in singlicate; n = 1
# FLT3 = conditions: concentration: 1 μM, replicates: in singlicate; n = 1
# FLT4 = conditions: concentration: 1 μM, replicates: in singlicate; n = 1
# FRK = conditions: concentration: 1 μM, replicates: in singlicate; n = 1
# FYN = conditions: concentration: 1 μM, replicates: in singlicate; n = 1
# GAK = conditions: concentration: 1 μM, replicates: in singlicate; n = 1
# GCN2(Kin.Dom.2,S808G) = tested on: T1, GCN2(Kin.Dom.2,S808G); conditions: concentration: 1 μM, replicates: in singlicate; n = 1
# T1 construct: gene EIF2AK4
# GRK1 = conditions: concentration: 1 μM, replicates: in singlicate; n = 1
# GRK2 = tested on: T2, GRK2; conditions: concentration: 1 μM, replicates: in singlicate; n = 1
# T2 construct: gene ADRBK1
# GRK3 = tested on: T3, GRK3; conditions: concentration: 1 μM, replicates: in singlicate; n = 1
# T3 construct: gene ADRBK2
# GRK4 = conditions: concentration: 1 μM, replicates: in singlicate; n = 1
# GRK7 = conditions: concentration: 1 μM, replicates: in singlicate; n = 1
# GSK3A = conditions: concentration: 1 μM, replicates: in singlicate; n = 1
# GSK3B = conditions: n = 1
# HASPIN = tested on: T4, HASPIN; conditions: concentration: 1 μM, replicates: in singlicate; n = 1
# T4 construct: gene GSG2
# HCK = conditions: concentration: 1 μM, replicates: in singlicate; n = 1
# HIPK1 = conditions: concentration: 1 μM, replicates: in singlicate; n = 1
# HIPK2 = conditions: concentration: 1 μM, replicates: in singlicate; n = 1
# HIPK3 = conditions: concentration: 1 μM, replicates: in singlicate; n = 1
# [1] = concentration: 1 μM, replicates: in singlicate
# 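Also: KINOMEscan kinase panel screen.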
smiles,measurement,setting,value
Cc1c(Cn2c3ccccc3n3c(=O)cc(N4CCOCC4)nc23)cccc1C(F)(F)F [GSK2306394],%Inh,FLT1,27%
same,%Inh,FLT3-autoinhibited,17%
same,%Inh,FLT3,11%
same,%Inh,FLT4,18%
same,%Inh,FRK,0%
same,%Inh,FYN,20%
same,%Inh,GAK,18%
same,%Inh,"GCN2(Kin.Dom.2,S808G)",5%
same,%Inh,GRK1,0%
same,%Inh,GRK2,0%
same,%Inh,GRK3,0%
same,%Inh,GRK4,0%
same,%Inh,GRK7,0%
same,%Inh,GSK3A,13%
same,%Inh,GSK3B; [1],18%
same,%Inh,HASPIN,0%
same,%Inh,HCK,0%
same,%Inh,HIPK1,0%
same,%Inh,HIPK2,0%
same,%Inh,HIPK3,16%
Cc1ccccc1-c1cc(-c2c[nH]nc2-c2ccccn2)ccn1 [GW680061],%Inh,FLT1,6%
same,%Inh,FLT3-autoinhibited,0%
same,%Inh,FLT3,0%
same,%Inh,FLT4,11%
same,%Inh,FRK,13%
same,%Inh,FYN,18%
same,%Inh,GAK,11%
same,%Inh,"GCN2(Kin.Dom.2,S808G)",25%
same,%Inh,GRK1,7%
same,%Inh,GRK2,0%
same,%Inh,GRK3,37%
same,%Inh,GRK4,0%
same,%Inh,GRK7,0%
same,%Inh,GSK3A,0%
same,%Inh,GSK3B; [1],1%
same,%Inh,HASPIN,0%
same,%Inh,HCK,0%
same,%Inh,HIPK1,4%
same,%Inh,HIPK2,0%
same,%Inh,HIPK3,10%
CNc1nc(-c2ccc3c(N)n[nH]c3c2)cc(N2C[C@@H](C(=O)NC3CCCCC3)OC[C@H]2C)n1 [GSK2375584],%Inh,FLT1,25%
same,%Inh,FLT3-autoinhibited,20%
same,%Inh,FLT3,0%
same,%Inh,FLT4,0%
same,%Inh,FRK,4%
same,%Inh,FYN,6%
same,%Inh,GAK,0%
same,%Inh,"GCN2(Kin.Dom.2,S808G)",0%
same,%Inh,GRK1,12%
same,%Inh,GRK2,0%
same,%Inh,GRK3,37%
same,%Inh,GRK4,4%
same,%Inh,GRK7,0%
same,%Inh,GSK3A,10%
same,%Inh,GSK3B; [1],14%
same,%Inh,HASPIN,30%
same,%Inh,HCK,0%
same,%Inh,HIPK1,24%
same,%Inh,HIPK2,0%
same,%Inh,HIPK3,2%
CC(=O)c1cccc(NC(=O)NC2CCN(c3ccnc(Nc4ccc(F)cc4)n3)C2)c1 (centres unmarked) [GSK1379710],%Inh,FLT1,27%
same,%Inh,FLT3-autoinhibited,11%
same,%Inh,FLT3,0%
same,%Inh,FLT4,12%
same,%Inh,FRK,0%
same,%Inh,FYN,27%
same,%Inh,GAK,5%
same,%Inh,"GCN2(Kin.Dom.2,S808G)",0%
same,%Inh,GRK1,0%
same,%Inh,GRK2,10%
same,%Inh,GRK3,49%
same,%Inh,GRK4,0%
same,%Inh,GRK7,0%
same,%Inh,GSK3A,32%
same,%Inh,GSK3B; [1],4%
same,%Inh,HASPIN,26%
same,%Inh,HCK,2%
same,%Inh,HIPK1,0%
same,%Inh,HIPK2,0%
same,%Inh,HIPK3,7%
Cl.Cl.Cl.N#Cc1ccc(CCNc2nccc(-c3cccc(CN4CCNCC4)c3)n2)cc1 [GSK2137462],%Inh,FLT1,17%
same,%Inh,FLT3-autoinhibited,0%
same,%Inh,FLT3,38%
same,%Inh,FLT4,2%
same,%Inh,FRK,4%
same,%Inh,FYN,38%
same,%Inh,GAK,26%
same,%Inh,"GCN2(Kin.Dom.2,S808G)",11%
same,%Inh,GRK1,0%
same,%Inh,GRK2,0%
same,%Inh,GRK3,0%
same,%Inh,GRK4,0%
same,%Inh,GRK7,5%
same,%Inh,GSK3A,31%
same,%Inh,GSK3B; [1],7%
same,%Inh,HASPIN,42%
same,%Inh,HCK,0%
same,%Inh,HIPK1,1%
same,%Inh,HIPK2,0%
same,%Inh,HIPK3,21%
Cc1ccc(NC(=O)Nc2ccccc2F)cc1-c1ccc(C(=O)Nc2ccncc2)cc1 [GSK1398477],%Inh,FLT1,45%
same,%Inh,FLT3-autoinhibited,0%
same,%Inh,FLT3,13%
same,%Inh,FLT4,34%
same,%Inh,FRK,72%
same,%Inh,FYN,40%
same,%Inh,GAK,24%
same,%Inh,"GCN2(Kin.Dom.2,S808G)",28%
same,%Inh,GRK1,0%
same,%Inh,GRK2,0%
same,%Inh,GRK3,0%
same,%Inh,GRK4,30%
same,%Inh,GRK7,0%
same,%Inh,GSK3A,25%
same,%Inh,GSK3B; [1],3%
same,%Inh,HASPIN,0%
same,%Inh,HCK,0%
same,%Inh,HIPK1,0%
same,%Inh,HIPK2,0%
same,%Inh,HIPK3,10%
CCc1ccc(-c2ccc3c(c2)-c2n[nH]cc2S(=O)(=O)N3C)cc1,%Inh,FLT1,14%
same,%Inh,FLT3-autoinhibited,4%
same,%Inh,FLT3,56%
same,%Inh,FLT4,0%
same,%Inh,FRK,2%
same,%Inh,FYN,14%
same,%Inh,GAK,0%
same,%Inh,"GCN2(Kin.Dom.2,S808G)",24%
same,%Inh,GRK1,6%
same,%Inh,GRK2,0%
same,%Inh,GRK3,0%
same,%Inh,GRK4,0%
same,%Inh,GRK7,0%
same,%Inh,GSK3A,35%
same,%Inh,GSK3B; [1],0%
same,%Inh,HASPIN,4%
same,%Inh,HCK,16%
same,%Inh,HIPK1,0%
same,%Inh,HIPK2,0%
same,%Inh,HIPK3,0%
O=C(Nc1n[nH]c2cc(-c3ccsc3)ccc12)C1CC1 [SB-732932],%Inh,FLT1,14%
same,%Inh,FLT3-autoinhibited,29%
same,%Inh,FLT3,75%
same,%Inh,FLT4,0%
same,%Inh,FRK,0%
same,%Inh,FYN,4%
same,%Inh,GAK,28%
same,%Inh,"GCN2(Kin.Dom.2,S808G)",0%
same,%Inh,GRK1,0%
same,%Inh,GRK2,0%
same,%Inh,GRK3,40%
same,%Inh,GRK4,79%
same,%Inh,GRK7,0%
same,%Inh,GSK3A,38%
same,%Inh,GSK3B; 1 µM,29%
same,%Inh,HASPIN,43%
same,%Inh,HCK,0%
same,%Inh,HIPK1,7%
same,%Inh,HIPK2,26%
same,%Inh,HIPK3,24%
Cc1cnc(N)c(/C=C/c2cncc(C(=O)NCCc3ccc(Cl)cc3Cl)c2)c1.Cl [GSK190937],%Inh,FLT1,0%
same,%Inh,FLT3-autoinhibited,0%
same,%Inh,FLT3,2%
same,%Inh,FLT4,7%
same,%Inh,FRK,6%
same,%Inh,FYN,20%
same,%Inh,GAK,29%
same,%Inh,"GCN2(Kin.Dom.2,S808G)",3%
same,%Inh,GRK1,0%
same,%Inh,GRK2,0%
same,%Inh,GRK3,6%
same,%Inh,GRK4,0%
same,%Inh,GRK7,0%
same,%Inh,GSK3A,5%
same,%Inh,GSK3B; [1],0%
same,%Inh,HASPIN,29%
same,%Inh,HCK,0%
same,%Inh,HIPK1,0%
same,%Inh,HIPK2,0%
same,%Inh,HIPK3,26%
Cc1ccccc1Cn1ccn2c(=O)cc(N3CCOCC3)nc12 [GSK2269905],%Inh,FLT1,10%
same,%Inh,FLT3-autoinhibited,2%
same,%Inh,FLT3,0%
same,%Inh,FLT4,0%
same,%Inh,FRK,14%
same,%Inh,FYN,26%
same,%Inh,GAK,1%
same,%Inh,"GCN2(Kin.Dom.2,S808G)",4%
same,%Inh,GRK1,0%
same,%Inh,GRK2,0%
same,%Inh,GRK3,26%
same,%Inh,GRK4,0%
same,%Inh,GRK7,0%
same,%Inh,GSK3A,2%
same,%Inh,GSK3B; [1],15%
same,%Inh,HASPIN,0%
same,%Inh,HCK,0%
same,%Inh,HIPK1,0%
same,%Inh,HIPK2,0%
same,%Inh,HIPK3,9%
